# The panel holds about 79,000 compounds, 15% with a hit somewhere; the sample as a whole holds those more often. Values without a mark were called inactive. No stated cut-off is given here; in the data, active means growth inhibition above about 70%; inactive means the rest.
# Assay: NCI Yeast Anticancer Drug Screen. Data for the sgs1 mgt1 strain (AID 161);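 further: 0% = growth of cultures given vehicle only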
# Conditions: S. cerevisiae sgs1 mgt1 strain, at 50.0 µM, hits give high values
# Procedure, shortened: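 Inhibition of yeast growth, normalised to vehicle-treated controls, is reported for a strain bearing genetic alterations in DNA damage repair.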
row,Compound,growth inhibition
1,CCCCCCCCCCCCCCCCCC1=NCC(C)O1 (stereo not given),-0.35%
2,O=C1C(N=Cc2c(O)ccc3ccccc23)CON1C(c1ccccc1)(c1ccccc1)c1ccccc1 (stereo not given),28.9%
3,COc1cc(/C=C/C(=O)OC2C(O)C3CC(OC(=O)c4cc(OC)c(OC)c(OC)c4)CC2N3C)cc(OC)c1OC (stereo not given),7.6%
4,Cc1cc([N+](=O)[O-])ccn1,-18.1%
5,COc1cc(NC(C)CCCN)c2nccc(C)c2c1 (stereo not given),-27.1%
6,O=S(=O)(N1CCOCC1)N1CCOCC1,-3.55%
7,NC(=O)N/N=C/c1ccccc1O,15%
8,COc1ccc2nc3cccc([N+](=O)[O-])c3c(NCCC(=O)O)c2c1,49.9%
9,CCN(CC)P(=O)(c1ccc2c(c1)OCCOCCOCCOCCO2)N(CC)CC,21.7%
10,N#CC(NCCCNC(C#N)c1ccccc1)c1ccccc1 (stereo not given),-4.6%
11,CC(=O)SC1CC2CCC1C2 (stereo not given),-17.4%
12,CCOC(=O)COc1c(C)cccc1C,-2.5%
13,CCCCOCCOCC(C)O (stereo not given),37.2%
14,CC(C)CC(Br)C(=O)NCC(=O)NCC(=O)O (stereo not given),-5.35%
15,OC1CCCCC2CC2C1O (stereo not given),6.8%
16,CSc1nc(NC2OC(COC(C)=O)C(OC(C)=O)C(OC(C)=O)C2OC(C)=O)c2c(n1)OCC2=O (stereo not given),-38%
17,Nc1ncnc2nc(N3CCN(CCO)CC3)[nH]c12,-34.1%
18,ClC1CCC(c2ccccc2)CC1 (stereo not given),1.5%
19,CC(C)[Si](C#CC[Si](C(C)C)(C(C)C)C(C)C)(C(C)C)C(C)C,-17.4%
20,Cc1ccc(N(C(=O)CC(=O)NN)C(=O)c2ccccc2Cl)cc1,-8.25%

row,Compound,growth inhibition
1,Cc1nc2cc(Cl)ccc2s1,22.1%
2,c1ccc2[nH]c(N=Nc3cccc4c(N=Nc5cc6ccccc6[nH]5)cccc34)cc2c1,-13.7%
3,CCOc1ccc(N(O)C(C)=O)cc1,3%
4,CC1CC(=O)C(CC(=O)O)[C@H]1C(C(=O)C(=O)Nc1cc(Cl)ccc1Cl)[N+](=O)[O-] (stereo not given in full),-10.1%
5,O=[N+]([O-])c1ccc(C(O)(C#CCN2CCCC2)c2ccccc2)cc1 (stereo not given),-24.1%
6,CCC(CO)N1CNC(=S)NC1 (stereo not given),4.85%
7,CC(=O)Nc1ccccc1NOC(=O)c1ccccc1NC(C)=O,4.45%
8,CCN(CC)c1ccc(C(C#N)(c2ccc(N(CC)Cc3cccc(S(=O)(=O)O)c3)cc2)c2ccc(N(CC)Cc3cccc(S(=O)(=O)O)c3)cc2)cc1,4.55%
9,CC1CCCN(C(=O)Nc2ccccc2)C1 (stereo not given),-10.2%
10,CCCC(=O)Oc1ccc2ccccc2c1,1.8%
11,CCOC(=O)[C@H]1Nc2ccc(C)cc2C2c3ccccc3CC21 (stereo not given in full),3.45%
12,CC(C)CN(CC#N)CC(C)C,-34.5%
13,O=[N+]([O-])c1ccc(-c2cc3ccccc3nc2Cl)cc1,8.4%
14,CC(C)(C)[Si](C)(C)OCC1OC(n2cnc3c(N)ncnc32)C(O)C1O (stereo not given),4.85%
15,O=C(NC(=O)c1ccc(F)c(Cl)c1)NC1CC1,12%
16,N#CCCNCCC[Si]12OCCN(CCO1)CCO2,10.5%
17,Cc1cc(N(CCC#N)CCC#N)ccc1/C(N=Nc1cccc(Cl)c1)=N/NC(=O)c1cc(Cl)ccc1O,26.8%
18,CCCCCCCCOc1ccc(Cl)cc1,-5.35%
19,NC(=O)c1ccccc1NC(=O)C(=O)Cc1nc2ccccc2[nH]c1=O,11.7%
20,CC(=O)OCC1OC(n2ccc(=O)[nH]c2=O)CC1N=[N+]=[N-] (stereo not given),1.05%

# Assay: NCI Yeast Anticancer Drug Screen. Data for the cln2 rad14 strain (AID 165);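 further: 0% = growth equal to vehicle treated cultures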
# Conditions: S. cerevisiae cln2 rad14 strain, at 50.0 µM, hits give high values
# Procedure, shortened: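 The screen exposed genetically defined yeast (cln2 rad14) to test compounds and scored growth inhibition relative to vehicle-treated controls.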
row,Compound,growth inhibition
1,CCCCCCCCCCCCCCCCCC1=NCC(C)O1 (stereo not given),19.6%
2,O=C1C(N=Cc2c(O)ccc3ccccc23)CON1C(c1ccccc1)(c1ccccc1)c1ccccc1 (stereo not given),20.1%
3,COc1cc(/C=C/C(=O)OC2C(O)C3CC(OC(=O)c4cc(OC)c(OC)c(OC)c4)CC2N3C)cc(OC)c1OC (stereo not given),6.15%
4,Cc1cc([N+](=O)[O-])ccn1,-4.5%
5,COc1cc(NC(C)CCCN)c2nccc(C)c2c1 (stereo not given),-8.15%
6,O=S(=O)(N1CCOCC1)N1CCOCC1,-25.6%
7,NC(=O)N/N=C/c1ccccc1O,5.95%
8,COc1ccc2nc3cccc([N+](=O)[O-])c3c(NCCC(=O)O)c2c1,26.8%
9,CCN(CC)P(=O)(c1ccc2c(c1)OCCOCCOCCOCCO2)N(CC)CC,23.3%
10,N#CC(NCCCNC(C#N)c1ccccc1)c1ccccc1 (stereo not given),-23.7%
11,CC(=O)SC1CC2CCC1C2 (stereo not given),9.95%
12,CCOC(=O)COc1c(C)cccc1C,14.8%
13,CCCCOCCOCC(C)O (stereo not given),-24.4%
14,CC(C)CC(Br)C(=O)NCC(=O)NCC(=O)O (stereo not given),7.95%
15,OC1CCCCC2CC2C1O (stereo not given),-44.7%
16,CSc1nc(NC2OC(COC(C)=O)C(OC(C)=O)C(OC(C)=O)C2OC(C)=O)c2c(n1)OCC2=O (stereo not given),28.2%
17,Nc1ncnc2nc(N3CCN(CCO)CC3)[nH]c12,-29.5%
18,ClC1CCC(c2ccccc2)CC1 (stereo not given),3.75%
19,CC(C)[Si](C#CC[Si](C(C)C)(C(C)C)C(C)C)(C(C)C)C(C)C,-17.6%
20,Cc1ccc(N(C(=O)CC(=O)NN)C(=O)c2ccccc2Cl)cc1,27%

row,Compound,growth inhibition
1,Cc1nc2cc(Cl)ccc2s1,18.4%
2,c1ccc2[nH]c(N=Nc3cccc4c(N=Nc5cc6ccccc6[nH]5)cccc34)cc2c1,18.1%
3,CCOc1ccc(N(O)C(C)=O)cc1,-43.4%
4,CC1CC(=O)C(CC(=O)O)[C@H]1C(C(=O)C(=O)Nc1cc(Cl)ccc1Cl)[N+](=O)[O-] (stereo not given in full),14.7%
5,O=[N+]([O-])c1ccc(C(O)(C#CCN2CCCC2)c2ccccc2)cc1 (stereo not given),10.2%
6,CCC(CO)N1CNC(=S)NC1 (stereo not given),0.8%
7,CC(=O)Nc1ccccc1NOC(=O)c1ccccc1NC(C)=O,32.7%
8,CCN(CC)c1ccc(C(C#N)(c2ccc(N(CC)Cc3cccc(S(=O)(=O)O)c3)cc2)c2ccc(N(CC)Cc3cccc(S(=O)(=O)O)c3)cc2)cc1,-7.7%
9,CC1CCCN(C(=O)Nc2ccccc2)C1 (stereo not given),10.4%
10,CCCC(=O)Oc1ccc2ccccc2c1,14.7%
11,CCOC(=O)[C@H]1Nc2ccc(C)cc2C2c3ccccc3CC21 (stereo not given in full),-1.7%
12,CC(C)CN(CC#N)CC(C)C,15.1%
13,O=[N+]([O-])c1ccc(-c2cc3ccccc3nc2Cl)cc1,5.55%
14,CC(C)(C)[Si](C)(C)OCC1OC(n2cnc3c(N)ncnc32)C(O)C1O (stereo not given),-0.2%
15,O=C(NC(=O)c1ccc(F)c(Cl)c1)NC1CC1,14.2%
16,N#CCCNCCC[Si]12OCCN(CCO1)CCO2,56.9%
17,Cc1cc(N(CCC#N)CCC#N)ccc1/C(N=Nc1cccc(Cl)c1)=N/NC(=O)c1cc(Cl)ccc1O,10.3%
18,CCCCCCCCOc1ccc(Cl)cc1,-35.2%
19,NC(=O)c1ccccc1NC(=O)C(=O)Cc1nc2ccccc2[nH]c1=O,12.7%
20,CC(=O)OCC1OC(n2ccc(=O)[nH]c2=O)CC1N=[N+]=[N-] (stereo not given),-48.3%

# — PubChem BioAssay (NCI)
